Assay results from PubChem BioAssay (EPA / NIEHS).
Active and inactive are the calls of the source. How the source made its calls: active means hit-call score of the fitted dose curve at least 0.9, where 1 is the maximum; inactive means score below 0.9.

Legend:
[1] = APR_HepG2_CellCycleArrest_24hr: Apredica 24-hour HepG2 Assay for Cell Cycle Arrest (AID 2282905); conditions: imaging, actives raise or lower the signal;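 further: cell cycle arrest scored as ratio of 2N to 4N nuclear DNA content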
Procedure, shortened: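 Cell cycle arrest is scored from nuclear DNA content measured by high-content imaging of Hoechst 33342-stained HepG2 cells following 24-hour treatment at ten concentrations up to 200 uM, with DMSO as baseline.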

[2] = APR_HepG2_NuclearSize_24hr: Apredica 24-hour HepG2 Assay for Nuclear Size (AID 2282907); conditions: high-content imaging, actives raise or lower the signal
Procedure, shortened: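 Compounds in DMSO (final 0.5%) were added to human HepG2 hepatoma cells at ten concentrations up to 200 uM for 24 hr. Fixed nuclei were stained with Hoechst 33342, and nuclear diameter was quantified from automated images.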

[3] = APR_HepG2_CellLoss_24hr: Apredica 24-hour HepG2 Assay for Cell Loss (AID 2282908); conditions: high-content imaging
Procedure, shortened: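 Cell number is quantified by fluorescence imaging of Hoechst 33342-stained nuclei following dosing at 0.39–200 uM in 0.5% DMSO. Curves are fitted in both directions from the DMSO baseline.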

[4] = APR_HepG2_MicrotubuleCSK_24hr: Apredica 24-hour HepG2 Assay for Microtubule CSK Stabilty (AID 2282909); conditions: HepG2 microtubule cytoskeleton imaging, actives raise or lower the signal
Procedure, shortened: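 Steps: dose HepG2 for 24 h (0.39–200 uM, 0.5% DMSO); fix 30 min in 3.7% formaldehyde at room temperature; permeabilize; stain alpha-tubulin 60 min; image microtubule cytoskeleton at 20x. Signal change fitted in both directions relative to DMSO.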

[5] = APR_HepG2_MitoticArrest_24hr: Apredica 24-hour HepG2 Assay for Mitotic Arrest (AID 2282910); conditions: high-content imaging, actives raise or lower the signal
Procedure, shortened: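 Compounds are dosed onto HepG2 cells across ten concentrations up to 200 uM for 24 hr. Cells are then fixed in 3.7% formaldehyde, permeabilised, and labelled for phospho-histone H3 and nuclei; images are scored by cell cycle analysis and fitted bidirectionally relative to DMSO.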

[6] = APR_HepG2_MitoMembPot_24hr: Apredica 24-hour HepG2 Assay for Mitochondrial Membrane Potential (AID 2282911); conditions: imaging, actives raise or lower the signal
Procedure, shortened: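 Cells are dosed for 24 hr across 0.39 to 200 uM with solvent held at 0.5% DMSO. They are then stained with 250 nM MitoTracker Red CMXRos for 30 min, fixed in 3.7% formaldehyde and imaged.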

[7] = APR_HepG2_MitoMass_24hr: Apredica 24-hour HepG2 Assay for Mitochondrial Mass (AID 2282912); conditions: high-content imaging, actives raise or lower the signal
Procedure, shortened: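 The liver line HepG2 was dosed in duplicate across a 0.39–200 uM series, with final DMSO held at 0.5% v/v, and harvested at 24 hr. High-content imaging measured mitochondrial dye staining.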

[8] = APR_HepG2_p53Act_24hr: Apredica 24-hour HepG2 Assay for p53 Activation (AID 2282913); conditions: high-content imaging, actives raise or lower the signal;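 further: p53 protein immunofluorescence averaged per cell in HepG2 with Hoechst nuclei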
Procedure, shortened: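 Human HepG2 liver cells; 24 hr cpd treatment, 0.39–200 uM, 0.5% DMSO final. Fixed in 3.7% formaldehyde, permeabilized with 0.5% Triton X-100, stained with anti-p53/Cy5 plus Hoechst 33342. Six images per well at 20x; gain or loss vs DMSO.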

[9] = APR_HepG2_CellCycleArrest_72hr: Apredica 72-hour HepG2 Assay for Cell Cycle Arrest (AID 2282914); conditions: high-content imaging, actives raise or lower the signal
Procedure, shortened: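 Read-out is Hoechst-stained nuclear DNA content measured by automated fluorescence imaging (20x, six images per well), fitted in both directions relative to DMSO. Human HepG2 liver cells received 0.39–200 uM compound for 72 hr at 0.5% v/v DMSO.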

[10] = APR_HepG2_CellLoss_72hr: Apredica 72-hour HepG2 Assay for Cell Loss (AID 2282915); conditions: high-content imaging
Procedure, shortened: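 Cell number comes from Hoechst 33342-labelled nuclei, imaged at 20x after 3.7% formaldehyde fixation. Dosing was 0.39–200 uM, ten concentrations in duplicate, 0.5% DMSO final, for 72 h. Bidirectional fit relative to DMSO baseline.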

[11] = APR_HepG2_P-H2AX_72hr: Apredica 72-hour HepG2 Assay for H2AX Phosphorylation (AID 2282916); conditions: imaging, actives raise or lower the signal;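 further: phospho-histone H2A.x immunostain intensity per cell marking DNA damage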
Procedure, shortened: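 Following 72 hr treatment with 0.39–200 uM compound, HepG2 cells were formaldehyde-fixed, permeabilized and stained for phospho-H2A.x; signal was measured by high-content imaging and fitted bidirectionally against DMSO controls.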

[12] = APR_HepG2_CellLoss_1hr: Apredica 1-hour HepG2 Assay for Cell Loss (AID 2282668); conditions: high-content imaging;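 further: curves fitted both ways against DMSO so gain or loss of cells counts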
Procedure, shortened: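 HepG2 cells were treated for 1 h with compound at 0.39–200 uM, in duplicate, in 0.5% DMSO. After formaldehyde fixation, Hoechst 33342-stained nuclei were imaged on an ArrayScan to count cells. Data were fitted bidirectionally versus DMSO.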

[13] = APR_HepG2_MicrotubuleCSK_1hr: Apredica 1-hour HepG2 Assay for Microtubule CSK Stabilty (AID 2282669); conditions: HepG2 microtubule cytoskeleton imaging, actives raise or lower the signal
Procedure, shortened: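 HepG2 cells exposed 1 h to 0.39–200 uM compound (0.5% DMSO, duplicates), then formaldehyde-fixed, permeabilized and immunostained for alpha-tubulin with Hoechst nuclei. Imaged by ArrayScan high-content analysis; bidirectional fit versus DMSO.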

[14] = APR_HepG2_NuclearSize_1hr: Apredica 1-hour HepG2 Assay for Nuclear Size (AID 2282670); conditions: high-content imaging, actives raise or lower the signal
Procedure, shortened: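 HepG2 cells dosed 1 hr with 0.39–200 uM compound (0.5% DMSO), formaldehyde-fixed, Hoechst 33342-stained and imaged at 20x; nuclear diameter from nuclear stain, fitted bidirectionally against DMSO.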

[15] = APR_HepG2_P-H2AX_1hr: Apredica 1-hour HepG2 Assay for H2AX Phosphorylation (AID 2282673); conditions: high-content imaging, actives raise or lower the signal
Procedure, shortened: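 HepG2 dosed 1 hr at 0.39-200 uM (0.5% DMSO final), duplicate. Fixed in 3.7% formaldehyde, Triton permeabilized, immunostained for phospho-histone H2A.x (1:200) with Hoechst 33342; ArrayScan 20x imaging, bidirectional fit vs DMSO.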

[16] = APR_HepG2_MitoMass_1hr: Apredica 1-hour HepG2 Assay for Mitochondrial Mass (AID 2282674); conditions: high-content imaging, actives raise or lower the signal
Procedure, shortened: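 HepG2 cells dosed 1 hr with 0.39-200 uM compound (0.5% DMSO), duplicate wells. Mitochondria stained with 250 nM MitoTracker Red CMXRos for 30 min before formaldehyde fixation, imaged at 20x by ArrayScan; bidirectional fit versus DMSO.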

| SMILES | outcome [1] | outcome [2] | outcome [3] | outcome [4] | outcome [5] | outcome [6] | outcome [7] | outcome [8] | outcome [9] | outcome [10] | outcome [11] | outcome [12] | outcome [13] | outcome [14] | outcome [15] | outcome [16] | AC50 [6] | AC50 [10] |
| --- | --- | --- | --- | --- | --- | --- | --- | --- | --- | --- | --- | --- | --- | --- | --- | --- | --- | --- |
| CCOC(=O)c1ccc(O)cc1 | inactive | inactive | inactive | inactive | inactive | inactive | inactive | inactive | inactive | inactive | inactive | – | – | – | – | – | – | – |
| COc1nc(C)nc(NC(=O)NS(=O)(=O)c2ccccc2OCCCl)n1 | inactive | inactive | – | inactive | inactive | inactive | inactive | inactive | – | inactive | inactive | inactive | inactive | inactive | inactive | inactive | – | – |
| CN(C)C(=O)Nc1ccc(Cl)c(Cl)c1 | inactive | inactive | – | inactive | inactive | inactive | inactive | inactive | – | inactive | inactive | inactive | inactive | inactive | inactive | inactive | – | – |
| COc1c(Cl)ccc(Cl)c1C(=O)O | inactive | inactive | – | inactive | inactive | inactive | inactive | – | inactive | inactive | inactive | inactive | inactive | inactive | inactive | inactive | – | – |
| CC1(C)C(C=C(Cl)Cl)C1C(=O)OCc1cccc(Oc2ccccc2)c1 (centres undefined) | inactive | inactive | inactive | inactive | inactive | – | inactive | inactive | – | – | inactive | inactive | inactive | inactive | inactive | inactive | 100 µM (active) | 62.3 µM (active) |
| C[C@]12CC[C@@H]3c4ccc(O)cc4C[C@@H](CCCCCCCCCS(=O)CCCC(F)(F)C(F)(F)F)[C@H]3[C@@H]1CC[C@@H]2O (some centres undefined) | inactive | inactive | inactive | inactive | inactive | inactive | inactive | inactive | inactive | inactive | inactive | – | – | – | – | – | – | – |
| OB(O)O | inactive | inactive | – | inactive | inactive | inactive | inactive | inactive | inactive | inactive | inactive | inactive | inactive | inactive | inactive | inactive | – | – |
